Eight sequences from article PMC7862700, “An all-to-all approach to the identification of sequence-specific readers for epigenetic DNA modifications on cytosine” can be followed below.

Assay in all cases: DAPPL (digital affinity profiling via proximity ligation, sequencing); 10 mM Tris-HCl pH 7.5, 50 mM NaCl, 1 mM DTT, 4% glycerol, room temperature, 30 min; GST-TFs on glutathione beads, 16-mer random dsDNA library, 0.1% formaldehyde crosslink after washing; high values mean tight binding
What all share (conditions): protein: recombinant; tags: N-terminal GST; dsDNA, one strand shown

Test [1] concerns the target T1, ERF (Homo sapiens, UniProt P50548 1-548).
T1 sequence: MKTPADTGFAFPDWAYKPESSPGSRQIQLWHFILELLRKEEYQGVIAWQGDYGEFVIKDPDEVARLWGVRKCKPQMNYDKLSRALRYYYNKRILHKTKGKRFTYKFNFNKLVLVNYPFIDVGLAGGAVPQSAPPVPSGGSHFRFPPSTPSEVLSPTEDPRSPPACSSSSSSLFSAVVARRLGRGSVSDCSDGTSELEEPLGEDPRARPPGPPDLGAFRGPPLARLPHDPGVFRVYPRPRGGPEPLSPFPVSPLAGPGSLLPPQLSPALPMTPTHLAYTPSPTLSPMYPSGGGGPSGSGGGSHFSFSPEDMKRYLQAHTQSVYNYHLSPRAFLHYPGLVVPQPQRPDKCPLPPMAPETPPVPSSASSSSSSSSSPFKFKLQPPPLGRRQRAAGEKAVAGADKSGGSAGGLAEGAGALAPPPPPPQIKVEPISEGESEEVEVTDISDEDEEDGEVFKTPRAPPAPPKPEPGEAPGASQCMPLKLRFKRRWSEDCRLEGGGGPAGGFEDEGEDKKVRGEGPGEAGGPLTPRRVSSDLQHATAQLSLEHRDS
The method, boiled down:
(§1)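 Human transcription factors fused to GST were expressed in yeast, captured on glutathione beads, given DNA barcodes and pooled with a GST-only negative control. Pools were incubated with 200 nmole of a 16-mer random double-stranded DNA library in Tris/NaCl/DTT/glycerol buffer at room temperature for 30 min. They were then washed, crosslinked with 0.1% formaldehyde, proximity-ligated (BsaI/T4 ligase, 1 h, 37 °C), PCR-amplified and sequenced on an Illumina NextSeq500. Binding signal is each 6-mer's read frequency for a factor divided by its frequency for the GST control.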

Test [2] deals with T2, ETV3L (Homo sapiens, UniProt Q6ZN32 1-361).
T2 sequence: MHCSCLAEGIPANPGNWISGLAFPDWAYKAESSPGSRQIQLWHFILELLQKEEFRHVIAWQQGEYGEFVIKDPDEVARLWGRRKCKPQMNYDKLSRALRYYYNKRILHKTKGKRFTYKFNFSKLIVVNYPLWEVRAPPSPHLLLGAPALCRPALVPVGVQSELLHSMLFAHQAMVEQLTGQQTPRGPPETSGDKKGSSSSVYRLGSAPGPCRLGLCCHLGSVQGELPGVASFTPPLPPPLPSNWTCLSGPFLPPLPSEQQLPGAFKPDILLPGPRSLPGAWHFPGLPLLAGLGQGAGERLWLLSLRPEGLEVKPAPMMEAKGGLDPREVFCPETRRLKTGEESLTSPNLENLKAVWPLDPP
The method, boiled down: as §1

The target of test [3] is T3, ETS2 (Homo sapiens, UniProt P15036 1-469).
T3 sequence: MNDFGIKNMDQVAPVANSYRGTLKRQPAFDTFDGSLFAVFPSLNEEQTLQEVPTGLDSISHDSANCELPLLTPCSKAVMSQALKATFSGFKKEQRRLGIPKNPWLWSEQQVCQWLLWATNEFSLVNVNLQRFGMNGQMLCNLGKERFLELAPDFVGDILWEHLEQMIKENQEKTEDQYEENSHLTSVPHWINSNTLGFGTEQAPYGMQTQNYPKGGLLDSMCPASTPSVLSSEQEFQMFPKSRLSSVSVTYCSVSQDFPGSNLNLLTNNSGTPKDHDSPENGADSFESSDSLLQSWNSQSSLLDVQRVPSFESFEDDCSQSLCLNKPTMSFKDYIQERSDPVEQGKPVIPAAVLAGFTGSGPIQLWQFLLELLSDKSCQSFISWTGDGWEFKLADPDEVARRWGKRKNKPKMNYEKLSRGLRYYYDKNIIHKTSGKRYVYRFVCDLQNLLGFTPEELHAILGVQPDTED
The procedure, abridged: as §1

The target in test [4] is T4, SPDEF (Homo sapiens, UniProt O95238 1-335).
T4 sequence: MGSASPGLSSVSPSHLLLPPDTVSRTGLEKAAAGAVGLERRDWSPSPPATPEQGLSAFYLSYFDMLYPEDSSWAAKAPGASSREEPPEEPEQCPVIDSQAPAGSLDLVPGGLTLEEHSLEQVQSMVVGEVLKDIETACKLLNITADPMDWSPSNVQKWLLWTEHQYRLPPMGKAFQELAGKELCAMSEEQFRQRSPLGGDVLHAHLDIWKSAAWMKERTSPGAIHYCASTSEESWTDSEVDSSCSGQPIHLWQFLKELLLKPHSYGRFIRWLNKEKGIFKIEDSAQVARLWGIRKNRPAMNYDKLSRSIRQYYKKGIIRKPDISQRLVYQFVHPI
The method, boiled down: as §1

Test [5] deals with T5, ETV7 (Homo sapiens, UniProt Q9Y603 1-341).
T5 sequence: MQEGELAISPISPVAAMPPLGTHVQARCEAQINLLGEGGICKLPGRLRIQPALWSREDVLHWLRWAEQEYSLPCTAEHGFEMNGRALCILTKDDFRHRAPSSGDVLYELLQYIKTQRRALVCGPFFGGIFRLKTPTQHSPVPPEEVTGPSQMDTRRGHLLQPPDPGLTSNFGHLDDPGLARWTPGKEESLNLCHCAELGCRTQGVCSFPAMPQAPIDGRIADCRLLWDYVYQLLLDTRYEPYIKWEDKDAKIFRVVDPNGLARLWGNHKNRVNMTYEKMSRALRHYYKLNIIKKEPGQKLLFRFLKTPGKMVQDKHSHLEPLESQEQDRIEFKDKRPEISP
The method, boiled down: as §1

For test [6], the target named is T6, ELF5 (Homo sapiens, UniProt Q9UKW6-2 1-255).
T6 sequence: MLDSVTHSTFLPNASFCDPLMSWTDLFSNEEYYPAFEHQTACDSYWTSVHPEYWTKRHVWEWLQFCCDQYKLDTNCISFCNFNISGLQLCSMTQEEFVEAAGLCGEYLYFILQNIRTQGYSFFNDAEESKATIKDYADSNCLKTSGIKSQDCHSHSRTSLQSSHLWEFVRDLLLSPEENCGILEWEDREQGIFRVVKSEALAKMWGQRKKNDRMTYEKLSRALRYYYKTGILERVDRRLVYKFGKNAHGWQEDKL
The procedure, abridged:
as §1

In test [7] the target is T7, ETV3 (Homo sapiens, UniProt P41162-2 1-143).
T7 sequence: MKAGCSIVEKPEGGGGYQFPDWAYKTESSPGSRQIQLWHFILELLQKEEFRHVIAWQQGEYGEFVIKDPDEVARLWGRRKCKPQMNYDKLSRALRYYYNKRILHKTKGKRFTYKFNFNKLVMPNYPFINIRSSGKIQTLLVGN
The procedure, abridged:
as §1

Test [8] deals with ETV6 (Homo sapiens, UniProt P41212 1-452). The method, boiled down:
as §1

Chain of ETV6 (P41212 whole entry): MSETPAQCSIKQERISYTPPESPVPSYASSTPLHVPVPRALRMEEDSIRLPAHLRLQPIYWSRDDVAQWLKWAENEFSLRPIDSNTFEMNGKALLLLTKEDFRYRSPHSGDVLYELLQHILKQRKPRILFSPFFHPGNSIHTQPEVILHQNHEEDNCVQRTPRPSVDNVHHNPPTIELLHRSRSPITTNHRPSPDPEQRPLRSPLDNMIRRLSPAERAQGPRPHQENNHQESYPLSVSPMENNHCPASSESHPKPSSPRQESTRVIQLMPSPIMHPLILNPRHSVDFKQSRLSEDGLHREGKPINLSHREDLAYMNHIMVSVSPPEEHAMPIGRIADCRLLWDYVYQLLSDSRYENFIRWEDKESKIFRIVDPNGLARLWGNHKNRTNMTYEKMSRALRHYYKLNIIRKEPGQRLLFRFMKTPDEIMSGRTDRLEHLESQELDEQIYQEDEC

As for GTTCAC, the binding signal in test [1] is 1.29 fold enrichment (6-mer frequency, TF over GST control); in test [2] it was 1.25 fold enrichment (6-mer frequency, TF over GST control); in test [3], 1.28 fold enrichment (6-mer frequency, TF over GST control); in test [4], 1.23 fold enrichment (6-mer frequency, TF over GST control); in test [5], 1.29 fold enrichment (6-mer frequency, TF over GST control); in test [6], 1.13 fold enrichment (6-mer frequency, TF over GST control). In addition, the binding signal was 1.19 fold enrichment (6-mer frequency, TF over GST control) in test [7] and 1.2 fold enrichment (6-mer frequency, TF over GST control) in test [8].
On to TGCAAT, for which the binding signal in test [1] is 1.14 fold enrichment (6-mer frequency, TF over GST control); in test [2] it was 1.12 fold enrichment (6-mer frequency, TF over GST control); in test [3], 1.15 fold enrichment (6-mer frequency, TF over GST control); in test [4], 1.15 fold enrichment (6-mer frequency, TF over GST control); in test [5], 1.2 fold enrichment (6-mer frequency, TF over GST control); in test [6], 1.1 fold enrichment (6-mer frequency, TF over GST control). The binding signal was 1.15 fold enrichment (6-mer frequency, TF over GST control) in test [7] and 1.17 fold enrichment (6-mer frequency, TF over GST control) in test [8].
As for CATCTG, the binding signal in test [1] is 1.35 fold enrichment (6-mer frequency, TF over GST control); in test [2], 1.23 fold enrichment (6-mer frequency, TF over GST control); in test [3] it was 1.24 fold enrichment (6-mer frequency, TF over GST control); in test [4], 1.23 fold enrichment (6-mer frequency, TF over GST control); in test [5], 1.33 fold enrichment (6-mer frequency, TF over GST control); in test [6] it was 1.23 fold enrichment (6-mer frequency, TF over GST control). The binding signal was 1.17 fold enrichment (6-mer frequency, TF over GST control) in test [7] and 1.11 fold enrichment (6-mer frequency, TF over GST control) in test [8].
For the sequence CGACCG, the binding signal in test [1] is 1.17 fold enrichment (6-mer frequency, TF over GST control); in test [2], 1.28 fold enrichment (6-mer frequency, TF over GST control); in test [3], 1.22 fold enrichment (6-mer frequency, TF over GST control); in test [4], 1.22 fold enrichment (6-mer frequency, TF over GST control); in test [5], 1.13 fold enrichment (6-mer frequency, TF over GST control); in test [6], 1.12 fold enrichment (6-mer frequency, TF over GST control). The binding signal was 1.12 fold enrichment (6-mer frequency, TF over GST control) in test [7] and 1.18 fold enrichment (6-mer frequency, TF over GST control) in test [8].
In the case of GTCCTC, the binding signal was 1.19 fold enrichment (6-mer frequency, TF over GST control) in test [1]; 1.22 fold enrichment (6-mer frequency, TF over GST control) in test [2]; 1.14 fold enrichment (6-mer frequency, TF over GST control) in test [3]; 1.19 fold enrichment (6-mer frequency, TF over GST control) in test [4]; 1.39 fold enrichment (6-mer frequency, TF over GST control) in test [5]; 1.32 fold enrichment (6-mer frequency, TF over GST control) in test [6]. In addition, the binding signal in test [7] was 1.2 fold enrichment (6-mer frequency, TF over GST control); in test [8], 1.06 fold enrichment (6-mer frequency, TF over GST control).
Take CCGGTC: the binding signal was 1.1 fold enrichment (6-mer frequency, TF over GST control) in test [1]; 1.13 fold enrichment (6-mer frequency, TF over GST control) in test [2]; 1.2 fold enrichment (6-mer frequency, TF over GST control) in test [3]; 1.38 fold enrichment (6-mer frequency, TF over GST control) in test [4]; 1.22 fold enrichment (6-mer frequency, TF over GST control) in test [5]; 1.13 fold enrichment (6-mer frequency, TF over GST control) in test [6]. Further, the binding signal in test [7] is 1.2 fold enrichment (6-mer frequency, TF over GST control); in test [8], 1.15 fold enrichment (6-mer frequency, TF over GST control).
For AATGAA, the binding signal in test [1] was 1.29 fold enrichment (6-mer frequency, TF over GST control); in test [2], 1.19 fold enrichment (6-mer frequency, TF over GST control); in test [3] it was 1.15 fold enrichment (6-mer frequency, TF over GST control); in test [4] it was 1.04 fold enrichment (6-mer frequency, TF over GST control); in test [5] it was 1.18 fold enrichment (6-mer frequency, TF over GST control); in test [6], 1.22 fold enrichment (6-mer frequency, TF over GST control). For the same sequence, the binding signal is 1.17 fold enrichment (6-mer frequency, TF over GST control) in test [7] and 1.23 fold enrichment (6-mer frequency, TF over GST control) in test [8].
As to ACCTTG, the binding signal in test [1] was 1.31 fold enrichment (6-mer frequency, TF over GST control); in test [2], 1.23 fold enrichment (6-mer frequency, TF over GST control); in test [3], 1.27 fold enrichment (6-mer frequency, TF over GST control); in test [4], 1.27 fold enrichment (6-mer frequency, TF over GST control); in test [5] it was 1.22 fold enrichment (6-mer frequency, TF over GST control); in test [6], 1.11 fold enrichment (6-mer frequency, TF over GST control). Moreover, the binding signal is 1.25 fold enrichment (6-mer frequency, TF over GST control) in test [7] and 1.17 fold enrichment (6-mer frequency, TF over GST control) in test [8].
